# Test results: article PMC5540273 (PLoS ONE, 2017)
# Tested on: T1, p38-gamma
# T1 construct: gene MAPK12
# Settings: concentration: 1 μM,replicates: in singlicate; n = 1
# 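Further: KINOMEscan kinase panel screen.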
row,Compound,%Inh [%]
1,Cc1n[nH]c2ccc(-c3cc(OC[C@@H](N)Cc4ccccc4)cnc3-c3ccoc3)cc12.O=C(O)C(F)(F)F.O=C(O)C(F)(F)F [GSK507358],33
2,Cl.Oc1cc(-c2nc(-c3ccccc3)[nH]c2-c2ccncc2)ccc1Cl [SB-386023],36
3,CCn1c(-c2nonc2N)nc2c(C#CC(C)(C)O)nc(OCCN)cc21.Cl.Cl [GSK902056],0
4,CCN(CC)CCOc1ccc(Nc2ncc3cc(-c4c(Cl)cccc4Cl)c(=O)n(C)c3n2)cc1 [SB-601273],18
5,CC(C)Nc1cc(-c2ccc3c(N)n[nH]c3c2)nc(N)n1 [GSK2221681],2
6,C=CC(=O)Nc1cc2c(Nc3ccc(F)c(Cl)c3)ncnc2cc1OCCCN1CCOCC1 [GW781483],0
7,CN(C)CCOc1ccc(-c2cc(-c3c[nH]nc3-c3ccccn3)ccn2)cc1 [GW835314],27
8,Cc1cc(C(=O)Nc2ccc(Oc3ccc4nc(NC(=O)C5CC5)cn4n3)cc2)nn1-c1ccccc1,52
9,Cl.Cl.Nc1nc(-c2ccc3c(N)n[nH]c3c2)cc(N2CCCC(NC(=O)c3ccccc3)C2)n1 (stereo not drawn) [GSK2286775],21
10,COc1ccc(C[C@@H](CN)NC(=O)c2cc(Br)c(-c3ccnc4[nH]ccc34)s2)cc1.Cl.Cl [GSK1389063],0
11,Cc1cc2cn[nH]c2cc1-c1cccc2c(N)c(C(N)=O)nnc12,52
12,Cl.Cl.NC[C@H](CC1CCCCC1)NC(=O)c1cc(Br)c(-c2ccnc3[nH]ccc23)s1 [GSK1581427],0
13,Cl.Cl.NC[C@H](Cc1ccc(C(F)(F)F)cc1)NC(=O)c1cc(Br)c(-c2ccnc3[nH]ccc23)s1 [GSK1487252],38
14,Cc1occc1-c1nc(N)c(OC[C@@H](N)Cc2c[nH]c3ccccc23)cc1-c1cc2c(C)n[nH]c2cn1 [GSK1660450],24
15,CN(C)CC(O)COc1ccc(Nc2nccc(-c3cnn4nc(N5CCOCC5)ccc34)n2)cc1 (stereo not drawn) [GW767488],73
16,CC(C)N1C(=O)Cc2cc(Nc3ncc(C(F)(F)F)c(NCc4cccc(S(C)(=O)=O)c4)n3)ccc21,0
17,CNC(=O)c1ccccc1Sc1ccc2c(/C=C/c3ccccn3)n[nH]c2c1,25
18,NC(=O)c1cc(-c2ccccc2)cc2c(C3CCNCC3)c[nH]c12 [GSK301362],0
19,C[C@H]1Oc2cc(cnc2N)-c2c(nn(C)c2C#N)CN(C)C(=O)c2ccc(F)cc21,5
20,Cc1ccc2c(-c3ccncc3)c(-c3ccc(F)cc3)nn2c1.Cl [GW461484],12
21,CCN(CC)CCCCNc1ncc2cc(-c3c(Cl)cccc3Cl)c(NC(=O)NC(C)(C)C)nc2n1,26
22,O=C(NCCCN1CCOC1=O)c1cnc(NCc2cc(Cl)ccc2Cl)nc1NC1CCCC1,1
23,Nc1nc(Nc2ccccc2)cc(-c2ccc3c(N)n[nH]c3c2)n1 [GSK2225749],0
24,O=C(NCCNc1ccnc(NCc2ccc(F)cc2)n1)c1cc2ccccc2s1 [GSK1379944],0
